# According to PubChem BioAssay (EPA / NIEHS):
# Where “and” joins values, the source holds several entries; their conditions need not be identical. Equal entries are not always repeated. Records with an inconclusive call do not appear. Calls of active or inactive are those of the source. How the source made its calls, unless noted: active means hit-call score of the fitted dose curve at least 0.9, where 1 is the maximum; inconclusive means response in the unintended direction; inactive means score below 0.9.
# Experiments:
# [1] = target: human Peroxisome Proliferator-activated Receptor delta (PPARd), PPARD (gene 5467) (UniProt Q03181); test: ATG_PPARd_TRANS: Attagene TRANS-FACTORIAL HepG2 Assay for human Peroxisome Proliferator-activated Receptor delta (PPARd) (AID 2283002)
# How it was run: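 HepG2 cells transiently transfected with multiplexed GAL4-UAS reporter units and exogenous chimeric NR-Gal4 proteins; 24 h compound exposure. Reporter mRNA measured by RT-PCR, 6-FAM labelling, HpaI digestion and capillary electrophoresis; gain of signal versus DMSO.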
# [2] = target: Peroxisome proliferator-activated receptor gamma (Homo sapiens) (UniProt P37231); test: ATG_PPARg_TRANS: Attagene TRANS-FACTORIAL HepG2 Assay for human Peroxisome Proliferator-activated Receptor-gamma (PPARg) (AID 2283007)
# How it was run: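 HepG2 cells are transiently transfected with GAL4-UAS reporter units driven by chimeric NR-Gal4 fusions and dosed for 24 h. Reporter mRNA is quantified by RT-PCR, 6-FAM labelling, HpaI digestion and capillary electrophoresis. Induction is scored against DMSO.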
# [3] = target: Nuclear receptor subfamily 1 group I member 2 (Homo sapiens) (UniProt O75469); test: ATG_PXR_TRANS: Attagene TRANS-FACTORIAL HepG2 Assay for human Pregnane X Receptor (PXR) (AID 2283008)
# How it was run: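 HepG2 transfected (FuGene 6) with GAL4-UAS reporter units + PXR-Gal4 chimera; dosed 24 h. Total RNA → oligo(dT) RT → PCR → 6-FAM primer extension → HpaI cut → CE. Gain-of-signal vs DMSO.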
# [4] = target: Retinoic acid receptor alpha (Homo sapiens) (UniProt P10276); test: ATG_RARa_TRANS: Attagene TRANS-FACTORIAL HepG2 Assay for human Retinoic Acid Receptor alpha (RARa) (AID 2283005)
# How it was run: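 HepG2 cells transiently transfected with multiple reporter units expressing chimeric RARα-GAL4 fusion, with GAL4-UAS-driven reporters. After 24 h compound exposure, reporter mRNA induction quantified by RT-PCR and capillary electrophoresis with fluorescent labeling; gain-of-signal fitted relative to DMSO control.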
# [5] = target: human Retinoic Acid Receptor gamma (RARg), RARG (gene 5916) (UniProt P13631); test: ATG_RARg_TRANS: Attagene TRANS-FACTORIAL HepG2 Assay for human Retinoic Acid Receptor gamma (RARg) (AID 2283009)
# How it was run: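 Transactivation of exogenous RARg-Gal4 fusion measured as reporter transcript induction after 24 h in transfected HepG2 cells. RNA reverse-transcribed, amplified, fluorescently labeled and resolved by capillary electrophoresis; increase relative to DMSO.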
# [6] = target: human Retinoic Acid Receptor beta (RARb), RARB (gene 5915) (UniProt P10826); test: ATG_RARb_TRANS: Attagene TRANS-FACTORIAL HepG2 Assay for human Retinoic Acid Receptor beta (AID 2283004)
# How it was run: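 HepG2 cells transiently transfected with multiplexed GAL4-UAS reporter units expressing chimeric NR–Gal4 fusions; 24 h compound exposure. Reporter mRNA quantified by RT-PCR, 6-FAM labelling, HpaI digestion and capillary electrophoresis; gain-of-signal fitted against DMSO baseline.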
# [7] = target: human RAR-related Orphan Receptor beta (RORb), RORB (gene 6096) (UniProt Q92753); test: ATG_RORb_TRANS: Attagene TRANS-FACTORIAL HepG2 Assay for human RAR-related Orphan Receptor beta (RORb) (AID 2283010)
# How it was run: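 Read-out is reporter mRNA induction, quantified by RT-PCR with fluorescent capillary electrophoresis, 24 h post-dose in transiently transfected HepG2 expressing exogenous NR-Gal4 chimera. Activity fitted upward versus DMSO.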
# [8] = read-out: Intercellular Adhesion Molecule 1 (ICAM1), ICAM1 (gene 3383); test: BSK_3C_ICAM1: BioMAP Diversity Plus: 3C Assay for Intercellular Adhesion Molecule 1 (ICAM1) Biomarker Activity (AID 2283003; active means hit-call score of the fitted dose curve at least 0.9, where 1 is the maximum; inactive means score below 0.9); conditions: primary human endothelial cells (HUVEC); actives raise or lower the signal
# How it was run: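 ELISA readout of ICAM1 in human umbilical vein endothelial cells in the 3C system, taken 24 h post-dose. Gain or loss of signal versus DMSO was fitted in both directions, with SRB total-protein staining run in parallel.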
# [9] = BSK_3C_Proliferation: Cell Proliferation Assessment in the BioMAP Diversity Plus: 3C Assay (AID 2283006; active means hit-call score of the fitted dose curve at least 0.9, where 1 is the maximum; inactive means score below 0.9;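 on AC50: potency may reflect either rise or fall in cell number versus DMSO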); conditions: primary human endothelial cells (HUVEC)
# How it was run: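 Proliferation as total protein: sulforhodamine B (0.1%) stain of TCA-fixed subconfluent human umbilical vein endothelial cells, absorbance 560 nm, 48 h after dosing. Activity fitted in both directions against DMSO baseline.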
# Chain of Peroxisome proliferator-activated receptor gamma (Homo sapiens) (P37231 whole entry, looked up, the tested form may be a part): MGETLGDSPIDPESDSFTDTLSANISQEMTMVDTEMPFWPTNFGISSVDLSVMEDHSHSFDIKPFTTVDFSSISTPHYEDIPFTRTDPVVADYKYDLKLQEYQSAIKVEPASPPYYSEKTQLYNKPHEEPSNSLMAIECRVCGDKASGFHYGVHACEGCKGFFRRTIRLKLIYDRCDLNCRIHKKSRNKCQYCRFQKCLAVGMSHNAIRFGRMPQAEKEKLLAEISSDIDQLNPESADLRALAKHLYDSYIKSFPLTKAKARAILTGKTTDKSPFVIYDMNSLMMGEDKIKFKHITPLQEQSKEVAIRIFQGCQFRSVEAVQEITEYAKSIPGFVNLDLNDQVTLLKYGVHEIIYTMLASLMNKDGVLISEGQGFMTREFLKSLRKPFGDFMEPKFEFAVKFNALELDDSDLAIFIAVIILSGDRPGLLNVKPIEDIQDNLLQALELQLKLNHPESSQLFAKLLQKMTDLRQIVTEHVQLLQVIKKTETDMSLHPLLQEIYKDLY
# Chain of human Retinoic Acid Receptor gamma (RARg), RARG (gene 5916) (P13631 whole entry, looked up, the tested form may be a part): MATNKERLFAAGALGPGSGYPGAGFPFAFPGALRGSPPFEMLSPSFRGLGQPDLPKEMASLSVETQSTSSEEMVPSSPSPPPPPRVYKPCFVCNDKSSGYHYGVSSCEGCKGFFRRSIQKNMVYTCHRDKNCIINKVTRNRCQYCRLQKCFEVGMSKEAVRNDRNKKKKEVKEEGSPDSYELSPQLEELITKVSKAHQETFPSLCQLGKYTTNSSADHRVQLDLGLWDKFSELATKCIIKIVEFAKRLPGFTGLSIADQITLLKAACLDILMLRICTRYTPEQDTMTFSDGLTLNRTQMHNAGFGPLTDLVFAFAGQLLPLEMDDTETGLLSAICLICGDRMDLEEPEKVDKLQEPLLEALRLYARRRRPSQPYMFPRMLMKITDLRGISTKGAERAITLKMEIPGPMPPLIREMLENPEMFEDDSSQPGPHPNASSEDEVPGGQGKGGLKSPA
# Chain of human Retinoic Acid Receptor beta (RARb), RARB (gene 5915) (P10826 whole entry, looked up, the tested form may be a part): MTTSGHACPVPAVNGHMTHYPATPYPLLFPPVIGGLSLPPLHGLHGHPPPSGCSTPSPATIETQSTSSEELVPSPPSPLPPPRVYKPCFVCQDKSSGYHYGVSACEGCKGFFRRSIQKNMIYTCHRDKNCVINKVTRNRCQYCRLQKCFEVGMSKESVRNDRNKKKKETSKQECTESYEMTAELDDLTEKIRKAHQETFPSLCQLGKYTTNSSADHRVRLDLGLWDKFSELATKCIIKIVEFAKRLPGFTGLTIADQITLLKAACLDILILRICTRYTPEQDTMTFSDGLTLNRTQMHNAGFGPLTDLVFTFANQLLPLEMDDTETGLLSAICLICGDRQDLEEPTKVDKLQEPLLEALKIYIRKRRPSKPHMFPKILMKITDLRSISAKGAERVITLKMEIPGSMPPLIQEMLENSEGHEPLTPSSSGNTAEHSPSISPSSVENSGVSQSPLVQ
# Chain of Nuclear receptor subfamily 1 group I member 2 (Homo sapiens) (O75469 whole entry, looked up, the tested form may be a part): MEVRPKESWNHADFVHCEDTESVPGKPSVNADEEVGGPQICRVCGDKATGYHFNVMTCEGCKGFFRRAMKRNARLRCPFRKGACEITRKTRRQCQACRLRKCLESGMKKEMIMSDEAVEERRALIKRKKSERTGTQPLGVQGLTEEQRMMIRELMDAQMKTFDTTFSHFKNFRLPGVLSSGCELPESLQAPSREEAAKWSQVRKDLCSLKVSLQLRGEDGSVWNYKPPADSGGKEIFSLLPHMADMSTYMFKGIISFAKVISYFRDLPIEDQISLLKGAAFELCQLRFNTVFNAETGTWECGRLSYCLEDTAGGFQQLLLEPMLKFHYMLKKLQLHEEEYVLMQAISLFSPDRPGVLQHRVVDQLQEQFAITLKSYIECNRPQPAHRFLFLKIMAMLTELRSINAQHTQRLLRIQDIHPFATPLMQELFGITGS
# Chain of human RAR-related Orphan Receptor beta (RORb), RORB (gene 6096) (Q92753 whole entry, looked up, the tested form may be a part): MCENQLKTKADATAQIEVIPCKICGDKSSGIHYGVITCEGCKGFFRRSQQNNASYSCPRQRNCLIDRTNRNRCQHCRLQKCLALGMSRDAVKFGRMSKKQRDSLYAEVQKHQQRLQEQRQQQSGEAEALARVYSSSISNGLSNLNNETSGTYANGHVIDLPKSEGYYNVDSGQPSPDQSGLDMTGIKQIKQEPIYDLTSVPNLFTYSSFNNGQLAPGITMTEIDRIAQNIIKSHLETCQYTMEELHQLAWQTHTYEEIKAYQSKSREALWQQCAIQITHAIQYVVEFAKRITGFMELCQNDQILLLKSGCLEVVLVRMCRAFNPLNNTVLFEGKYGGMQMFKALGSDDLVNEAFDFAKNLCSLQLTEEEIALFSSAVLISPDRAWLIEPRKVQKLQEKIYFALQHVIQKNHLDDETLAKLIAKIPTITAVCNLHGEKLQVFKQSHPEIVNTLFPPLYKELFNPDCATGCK
# Chain of Retinoic acid receptor alpha (Homo sapiens) (P10276 whole entry, looked up, the tested form may be a part): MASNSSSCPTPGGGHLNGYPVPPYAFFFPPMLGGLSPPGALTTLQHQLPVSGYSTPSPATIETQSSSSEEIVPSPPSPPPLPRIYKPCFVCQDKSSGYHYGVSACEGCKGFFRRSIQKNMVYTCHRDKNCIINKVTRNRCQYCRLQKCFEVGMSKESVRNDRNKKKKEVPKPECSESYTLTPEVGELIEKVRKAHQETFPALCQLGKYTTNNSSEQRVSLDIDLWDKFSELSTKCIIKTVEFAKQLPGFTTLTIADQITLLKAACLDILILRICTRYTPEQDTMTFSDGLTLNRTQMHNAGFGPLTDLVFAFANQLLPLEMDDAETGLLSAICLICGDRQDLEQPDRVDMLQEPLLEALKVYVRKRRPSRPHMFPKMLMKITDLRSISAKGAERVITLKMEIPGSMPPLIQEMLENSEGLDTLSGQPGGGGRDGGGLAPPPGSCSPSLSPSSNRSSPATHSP
# Chain of human Peroxisome Proliferator-activated Receptor delta (PPARd), PPARD (gene 5467) (Q03181 whole entry, looked up, the tested form may be a part): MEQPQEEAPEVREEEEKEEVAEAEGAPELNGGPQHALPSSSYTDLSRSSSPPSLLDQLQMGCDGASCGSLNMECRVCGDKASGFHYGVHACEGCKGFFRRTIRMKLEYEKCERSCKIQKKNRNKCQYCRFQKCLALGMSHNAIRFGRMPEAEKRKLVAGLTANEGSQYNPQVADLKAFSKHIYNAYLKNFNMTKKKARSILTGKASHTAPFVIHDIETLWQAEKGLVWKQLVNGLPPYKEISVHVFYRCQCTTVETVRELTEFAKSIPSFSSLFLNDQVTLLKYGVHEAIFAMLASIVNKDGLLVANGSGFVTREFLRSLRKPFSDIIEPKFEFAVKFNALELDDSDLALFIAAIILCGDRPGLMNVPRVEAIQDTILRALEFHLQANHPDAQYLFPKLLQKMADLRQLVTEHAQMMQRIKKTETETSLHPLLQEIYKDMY
smiles,measurement,setting,value
CC(C)c1ccc(C=O)cc1,outcome,[1],inactive
same,outcome,[2],inactive
same,outcome,[3],inactive
C=COCCCC,outcome,[1],inactive
same,outcome,[4],inactive
O=S(=O)(Oc1ccc(Cl)cc1Cl)c1ccccc1,outcome,[1],inactive
same,AC50,[2],29.5 µM (active)
O=S(=O)(O)c1cc(S(=O)(=O)O)c2ccc3c(S(=O)(=O)O)cc(S(=O)(=O)O)c4ccc1c2c43,outcome,[1],inactive
same,outcome,[4],inactive
same,outcome,[5],inactive
CC(CC=O)c1ccccc1 (centres undefined),outcome,[1],inactive
same,AC50,[2],56.2 µM (active)
same,AC50,[3],5.22 µM (active)
O=c1cc[nH]c(=S)[nH]1,outcome,[1],inactive
same,outcome,[4],inactive
same,outcome,[2],inactive
same,outcome,[3],inactive
same,outcome,[5],inactive
COC=O,outcome,[1],inactive
same,outcome,[6],inactive
same,outcome,[3],inactive
same,outcome,[5],inactive
CN(C)CCCN(C)C,outcome,[1],inactive
same,outcome,[6],inactive
same,outcome,[2],inactive
same,outcome,[3],inactive
same,outcome,[7],inactive
CC(=O)OC1C2(C)CCC(C2)C1(C)C (centres undefined),outcome,[1],inactive
same,outcome,[2],inactive
same,outcome,[3],inactive
C=C[C@](C)(O)CC[C@@H]1[C@@]2(C)CCCC(C)(C)[C@@H]2CC[C@@]1(C)O,outcome,[1],inactive
same,outcome,[2],inactive
same,AC50,[3],0.331 µM (active)
CCCCCCCCCCCCCOP(=O)(O)O,outcome,[1],inactive
same,AC50,[2],16.4 µM (active)
same,outcome,[3],inactive
same,outcome,[5],inactive
CC(=O)C=CC1C(C)=CCC(C)C1(C)C (centres undefined),outcome,[1],inactive
same,outcome,[2],inactive
same,AC50,[3],1.42 µM (active)
O=C(O)Cc1c(Cl)ccc(Cl)c1Cl,outcome,[1],inactive
same,outcome,[6],inactive
same,AC50,[2],52.1 µM (active)
same,outcome,[3],inactive
same,outcome,[5],inactive
CCCCCC(C)O (centres undefined),outcome,[1],inactive
same,outcome,[6],inactive
same,outcome,[2],inactive
Cc1cccc(N)n1,outcome,[1],inactive
same,outcome,[6],inactive
same,outcome,[7],inactive
OC1CCCCCCCCCCC1,outcome,[1],inactive
same,outcome,[6],inactive
same,outcome,[2],inactive
same,AC50,[3],8.87 µM (active)
same,outcome,[5],inactive
CCOC(F)(F)C(F)(F)C(F)(F)C(F)(F)F,outcome,[1],inactive
same,outcome,[2],inactive
same,outcome,[3],inactive
O=C(C(Cl)Cl)N1CCOC12CCCCC2,outcome,[1],inactive
same,outcome,[2],inactive
same,outcome,[3],inactive
same,outcome,[5],inactive
C=CC(C)(CCC=C(C)C)OC(=O)CC(C)C (centres undefined),outcome,[1],inactive
same,AC50,[2],58.2 µM (active)
CCOC(=O)NNc1nncc2ccccc12,outcome,[1],inactive
same,outcome,[6],inactive
same,outcome,[5],inactive
Nc1ccc(-c2ccc(F)cc2)cc1,outcome,[1],inactive
same,outcome,[2],inactive
same,outcome,[3],inactive
CCC(C)(C)C1CCCCC1OC(C)=O (centres undefined),outcome,[1],inactive
same,outcome,[6],inactive
same,outcome,[2],inactive
same,outcome,[3],inactive
same,outcome,[5],inactive
CCN(CCO)c1cccc(C)c1,outcome,[1],inactive
same,outcome,[2],inactive
same,AC50,[3],27 µM (active)
same,outcome,[5],inactive
CCC(Cc1ccccc1)(C(=O)c1ccc(N2CCOCC2)cc1)N(C)C (centres undefined),outcome,[1],inactive
same,AC50,[2],35.1 µM (active)
O=C(Oc1ccccc1)c1ccc2ccccc2c1O,outcome,[1],inactive
same,AC50,[2],15.9 µM (active)
same,AC50,[3],16.9 µM (active)
C[C@]12CCC(=O)C=C1CC[C@@H]1[C@@H]2C(=O)C[C@@]2(C)[C@H]1CC[C@]2(O)C(=O)CO,outcome,[1],inactive
same,outcome,[2],inactive
same,AC50,[3],26.9 µM (active)
CC(=O)OCC(C)OC(C)=O (centres undefined),outcome,[1],inactive
same,outcome,[6],inactive
same,outcome,[3],inactive
Cc1ccc(C2OC[C@@H]3OC(c4ccc(C)cc4)O[C@H]([C@H](O)CO)[C@@H]3O2)cc1 (some centres undefined),outcome,[1],inactive
same,outcome,[4],inactive
same,outcome,[2],inactive
same,outcome,[3],inactive
same,outcome,[7],inactive
C=C1[C@H]2CC[C@@H]3[C@H]2C(C)(C)CCC[C@]13C,outcome,[1],inactive
same,outcome,[6],inactive
same,outcome,[3],inactive
same,outcome,[5],inactive
c1ccc(CCCc2ccncc2)cc1,outcome,[1],inactive
same,AC50,[2],13.9 µM (active)
same,outcome,[3],inactive
O=C1Nc2ccccc2C1(c1ccc(O)cc1)c1ccc(O)cc1,outcome,[1],inactive
same,outcome,[2],inactive
same,outcome,[3],inactive
CC=C1CC2C=CC1C2 (centres undefined),outcome,[1],inactive
same,AC50,[2],25.9 µM (active)
same,AC50,[3],7.51 µM (active)
CC(=O)OCC(=O)[C@@]12N=C(C)O[C@@H]1C[C@H]1[C@@H]3CCC4=CC(=O)C=C[C@]4(C)[C@H]3[C@@H](O)C[C@@]12C,outcome,[1],inactive
same,outcome,[2],inactive
same,outcome,[3],inactive
CCCCCCOC(=O)C(C)CC (centres undefined),outcome,[1],inactive
same,outcome,[3],inactive
OC1CCCC1,outcome,[1],inactive
same,outcome,[7],inactive
CCOC(=O)c1ccccc1C(=C1C=C(Br)C(=O)C(Br)=C1)c1cc(Br)c(O)c(Br)c1,AC50,[8],21.1 µM (active) and 21.2 µM (active)
same,AC50,[9],20.1 µM (active) and 19.1 µM (active)
same,outcome,[3],inactive
CC1(C)O[C@@H]2C[C@H]3[C@@H]4C[C@H](F)C5=CC(=O)CC[C@]5(C)[C@H]4[C@@H](O)C[C@]3(C)[C@]2(C(=O)CO)O1,outcome,[1],inactive
same,AC50,[3],27 µM (active)
CCCOCCOCCOCCO,outcome,[1],inactive
same,outcome,[3],inactive
CCCCCCC(O)CO (centres undefined),outcome,[1],inactive
same,outcome,[2],inactive
same,outcome,[5],inactive
C=CCOc1c(Br)cc(Br)cc1Br,AC50,[8],28.7 µM (active)
same,outcome,[6],inactive
same,outcome,[4],inactive
same,AC50,[9],25.8 µM (active)
same,AC50,[3],27.4 µM (active)
same,outcome,[5],inactive
same,outcome,[7],inactive
OCCc1ccncc1,outcome,[6],inactive
same,outcome,[4],inactive
same,outcome,[2],inactive
same,outcome,[7],inactive
O=S(=O)(O)c1ccc2cc(O)c(S(=O)(=O)O)cc2c1,outcome,[1],inactive
same,outcome,[3],inactive
O=C1CCC(=O)N1Cl,outcome,[1],inactive
same,outcome,[3],inactive
O=C1CCCN1CCO,outcome,[8],inactive
same,outcome,[9],inactive
same,outcome,[3],inactive
same,outcome,[7],inactive
O=C(c1ccccc1)C1CCC1,outcome,[1],inactive
same,outcome,[2],inactive
same,outcome,[3],inactive
same,outcome,[7],inactive
COc1ccc(C(Cl)=C(c2ccc(OC)cc2)c2ccc(OC)cc2)cc1,outcome,[6],inactive
same,outcome,[4],inactive
same,AC50,[3],3.67 µM (active)
same,outcome,[5],inactive
CCOCC(=O)O,outcome,[1],inactive
same,outcome,[3],inactive
CC1OC1C1CCC2(C)OC2C1 (centres undefined),outcome,[8],inactive
same,outcome,[4],inactive
same,outcome,[9],inactive
same,AC50,[3],23.4 µM (active)
